Measurements: PubChem BioAssay (NCI)
The panel holds about 83,000 compounds, 20% with a hit somewhere; the sample as a whole holds those more often.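 Testing used 96-well plates and a 48-hour single-concentration exposure. Example: -40 means 40% of the starting cells died.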 Calls of active or inactive are those of the source. Rule for the calls: active = growth percent below 10; inactive = the rest.

How the values were obtained:
Experiment in all cases: NCI-60 one-dose screen, 48 h (100 = growth as untreated, 0 = no growth, -100 = all killed)
Settings in all cases: 10 µM unless noted
DU-145 prostate = test system: DU-145 prostate
K-562 leukemia = test system: K-562 leukemia
MALME-3M melanoma = test system: MALME-3M melanoma
MDA-MB-231 breast = test system: MDA-MB-231 breast
RXF 393 renal = test system: RXF 393 renal
SF-268 CNS = test system: SF-268 CNS
SF-295 CNS = test system: SF-295 CNS
SF-539 CNS = test system: SF-539 CNS
UACC-257 melanoma = test system: UACC-257 melanoma
M14 melanoma = test system: M14 melanoma
HCT-15 colon = test system: HCT-15 colon
HT29 colon = test system: HT29 colon
SNB-75 CNS = test system: SNB-75 CNS
SNB-19 CNS = test system: SNB-19 CNS
U251 CNS = test system: U251 CNS
SK-MEL-5 melanoma = test system: SK-MEL-5 melanoma
UACC-62 melanoma = test system: UACC-62 melanoma
LOX IMVI melanoma = test system: LOX IMVI melanoma
SK-MEL-28 melanoma = test system: SK-MEL-28 melanoma
PC-3 prostate = test system: PC-3 prostate

Measured: growth

C#CCOC(=O)C(N)CSSCC(N)C(=O)O (configuration not stated)
inactive: DU-145 prostate 119% | K-562 leukemia 108% | MALME-3M melanoma 95.6% | MDA-MB-231 breast 105% | RXF 393 renal 114% | SF-268 CNS 100% | SF-295 CNS 103% | SF-539 CNS 90.8% | UACC-257 melanoma 104% | M14 melanoma 100% | HCT-15 colon 108% | HT29 colon 102% | SNB-75 CNS 76.1% | SNB-19 CNS 103% | U251 CNS 105% | SK-MEL-5 melanoma 105% | UACC-62 melanoma 98% | LOX IMVI melanoma 98.7% | SK-MEL-28 melanoma 96.4%

O=C(Nc1ncc(Cc2ccccc2)s1)c1ccc2c(c1)OCCO2
active: K-562 leukemia 8.32% | SF-539 CNS -10.4% | HCT-15 colon 7.07% | HT29 colon 4.31% | SNB-75 CNS 9.1%
inactive: DU-145 prostate 15.2% | MALME-3M melanoma 57.9% | MDA-MB-231 breast 39.2% | RXF 393 renal 10.2% | SF-268 CNS 43.2% | SF-295 CNS 11.9% | UACC-257 melanoma 45.1% | M14 melanoma 18.6% | SNB-19 CNS 35.4% | U251 CNS 14.2% | PC-3 prostate 27.1% | UACC-62 melanoma 33.6% | SK-MEL-28 melanoma 66.3%

CCOC(=O)/C(=C\c1ccccc1Cl)P(=O)(OCC)OCC
active: LOX IMVI melanoma 0.286%
inactive: DU-145 prostate 36% | K-562 leukemia 28.6% | MALME-3M melanoma 71.2% | MDA-MB-231 breast 71% | RXF 393 renal 42.8% | SF-268 CNS 63.2% | SF-295 CNS 96.7% | SF-539 CNS 48.2% | UACC-257 melanoma 61.9% | M14 melanoma 56.6% | HCT-15 colon 34.4% | HT29 colon 34.7% | SNB-75 CNS 51% | SNB-19 CNS 84.8% | U251 CNS 66.3% | SK-MEL-5 melanoma 79.5% | UACC-62 melanoma 56.7% | SK-MEL-28 melanoma 65.2%

CCN(CC)CCN1C(=O)c2c(c(C)c3c(oc4cc(OC)ccc43)c2C)C1=O
inactive: DU-145 prostate 75.1% | MALME-3M melanoma 102% | MDA-MB-231 breast 58.4% | RXF 393 renal 73.1% | SF-268 CNS 89.6% | SF-295 CNS 89.4% | SF-539 CNS 70.6% | UACC-257 melanoma 127% | M14 melanoma 98.9% | HCT-15 colon 101% | HT29 colon 96.8% | SNB-75 CNS 77.2% | SNB-19 CNS 87.6% | U251 CNS 55.5% | SK-MEL-5 melanoma 95.8% | UACC-62 melanoma 102% | LOX IMVI melanoma 83.1% | SK-MEL-28 melanoma 76.1%
active: K-562 leukemia -29.2%

CCOC(=O)c1ccc2c(c1)c1c(C)c3cnccc3c(C)c1n2C
active: DU-145 prostate -17% | K-562 leukemia 0.0057% | MALME-3M melanoma -91.3% | MDA-MB-231 breast -55.9% | RXF 393 renal -83% | SF-268 CNS -15.9% | SF-295 CNS -24.3% | SF-539 CNS -95.8% | UACC-257 melanoma -42.2% | M14 melanoma -88.3% | HCT-15 colon -64.9% | HT29 colon -44.6% | SNB-75 CNS -45% | SNB-19 CNS -15% | U251 CNS -45.1% | SK-MEL-5 melanoma -99% | UACC-62 melanoma -77.3% | LOX IMVI melanoma -62.2% | SK-MEL-28 melanoma -97.7%

CC(C)(C)n1cc(-c2ccnc(NCCNS(=O)(=O)c3ccc(Br)cc3)c2)c(-c2cccc(O)c2)n1
active: K-562 leukemia 6.18% | HCT-15 colon -0.0275% | HT29 colon -11% | SK-MEL-5 melanoma -19%
inactive: DU-145 prostate 49.8% | MALME-3M melanoma 20.1% | MDA-MB-231 breast 38.2% | RXF 393 renal 26.3% | SF-268 CNS 33.1% | SF-295 CNS 31.8% | SF-539 CNS 46.5% | UACC-257 melanoma 36% | M14 melanoma 21.9% | SNB-75 CNS 19.4% | SNB-19 CNS 52.3% | U251 CNS 21.7% | UACC-62 melanoma 49.6% | LOX IMVI melanoma 12.7% | SK-MEL-28 melanoma 38.5%

Cc1ccc(C(F)(F)F)cc1N1CCN(C(=O)[C@H]2C[C@H]2c2ccc(C(F)(F)F)nc2)CC1
inactive: DU-145 prostate 105% | K-562 leukemia 78.1% | MALME-3M melanoma 94% | MDA-MB-231 breast 91.3% | RXF 393 renal 92.8% | SF-268 CNS 91.3% | SF-295 CNS 94.7% | SF-539 CNS 88.6% | UACC-257 melanoma 92.7% | M14 melanoma 97.5% | HCT-15 colon 93.2% | HT29 colon 79.8% | SNB-75 CNS 92.2% | SNB-19 CNS 90.5% | U251 CNS 94.2% | SK-MEL-5 melanoma 81.6% | UACC-62 melanoma 74.8% | LOX IMVI melanoma 96.2% | SK-MEL-28 melanoma 100%

c1ccc2cc(Cn3cc[n+](Cc4ccc5ccccc5c4)c3)ccc2c1
active: UACC-257 melanoma -9.54% | HT29 colon -31% | SK-MEL-5 melanoma -46.4%
inactive: DU-145 prostate 53.2% | K-562 leukemia 22.5% | MALME-3M melanoma 13.8% | MDA-MB-231 breast 18.7% | RXF 393 renal 35.1% | SF-268 CNS 32.1% | SF-295 CNS 70.3% | SF-539 CNS 50.2% | M14 melanoma 16.1% | HCT-15 colon 91.2% | SNB-75 CNS 19.3% | SNB-19 CNS 29.8% | U251 CNS 21.8% | UACC-62 melanoma 10.3% | LOX IMVI melanoma 37.5% | SK-MEL-28 melanoma 20.3%

COc1cc(C(=O)n2nc(NCCCc3ccccc3)c3cc(N)ccc32)cc(OC)c1OC
inactive: DU-145 prostate 106% | K-562 leukemia 88.9% | MALME-3M melanoma 100% | MDA-MB-231 breast 83.1% | RXF 393 renal 101% | SF-268 CNS 96.7% | SF-295 CNS 81% | SF-539 CNS 93.1% | UACC-257 melanoma 120% | M14 melanoma 93.6% | HCT-15 colon 90.8% | HT29 colon 91.8% | SNB-75 CNS 85.2% | SNB-19 CNS 101% | U251 CNS 100% | SK-MEL-5 melanoma 89.4% | UACC-62 melanoma 92.2% | LOX IMVI melanoma 79.9% | SK-MEL-28 melanoma 96.4%

COc1ccc(Nc2nccc(Nc3ccc4[nH]ncc4c3)n2)cc1
inactive: DU-145 prostate 32% | MALME-3M melanoma 76.1% | MDA-MB-231 breast 48.6% | RXF 393 renal 31.8% | SF-268 CNS 47% | SF-295 CNS 47.7% | SF-539 CNS 68.8% | UACC-257 melanoma 46.2% | M14 melanoma 33% | HT29 colon 12.1% | SNB-75 CNS 65.8% | SNB-19 CNS 59.7% | U251 CNS 35.5% | UACC-62 melanoma 38.6% | LOX IMVI melanoma 19% | SK-MEL-28 melanoma 65.8%
active: K-562 leukemia 4.96% | HCT-15 colon 6.21% | SK-MEL-5 melanoma 1.85%

C=C1CC[C@@H]2[C@](C)(COC(C)=O)[C@H](OC(C)=O)CC[C@@]2(C)[C@@H]1CC(Nc1ccc(S(=O)(=O)Nc2nccc(C)n2)cc1)C1=CCOC1=O (some centres not stated)
active: K-562 leukemia 3.62% | MALME-3M melanoma -0.704% | RXF 393 renal -38.3% | SF-539 CNS -62.7% | HCT-15 colon -42% | HT29 colon -28.2% | SNB-75 CNS 9.66% | LOX IMVI melanoma -72.9% | SK-MEL-28 melanoma -7.05%
inactive: DU-145 prostate 38.5% | MDA-MB-231 breast 13.3% | SF-268 CNS 43.2% | SF-295 CNS 78.6% | UACC-257 melanoma 48.5% | M14 melanoma 11.2% | SNB-19 CNS 53.6% | U251 CNS 14.6% | SK-MEL-5 melanoma 45% | UACC-62 melanoma 24.2%

C1=C2CCCC3=Cc4ccccc4OC23Oc2ccccc21
active: RXF 393 renal 9.77% | SF-539 CNS 7.81% | HT29 colon 5.93%
inactive: DU-145 prostate 28.1% | K-562 leukemia 15.3% | MALME-3M melanoma 56.8% | MDA-MB-231 breast 43.5% | SF-268 CNS 31.6% | SF-295 CNS 11.3% | UACC-257 melanoma 40.1% | M14 melanoma 19.2% | HCT-15 colon 20.1% | SNB-75 CNS 23% | SNB-19 CNS 27.4% | U251 CNS 26.5% | PC-3 prostate 34.7% | UACC-62 melanoma 14.5% | SK-MEL-28 melanoma 54.2%

COC(=O)c1c(C)nc(C)c2c1C(=O)C(Br)=C(NCCCCO)C2=O
active: MALME-3M melanoma -2.98% | SK-MEL-5 melanoma -53.4%
inactive: DU-145 prostate 79.6% | K-562 leukemia 71% | MDA-MB-231 breast 75.1% | RXF 393 renal 77.7% | SF-268 CNS 76.3% | SF-295 CNS 72.1% | SF-539 CNS 89.5% | UACC-257 melanoma 45.6% | M14 melanoma 46.9% | HCT-15 colon 49.8% | HT29 colon 19.5% | SNB-75 CNS 97.7% | SNB-19 CNS 75.3% | U251 CNS 72.1% | UACC-62 melanoma 44.2% | LOX IMVI melanoma 50.2% | SK-MEL-28 melanoma 102%

O=C(Oc1ccccc1)c1cc(O)c(O)c(O)c1
inactive: DU-145 prostate 76.2% | K-562 leukemia 50.8% | MALME-3M melanoma 88% | MDA-MB-231 breast 63.4% | RXF 393 renal 110% | SF-268 CNS 59.7% | SF-295 CNS 73.5% | SF-539 CNS 54% | UACC-257 melanoma 112% | M14 melanoma 68.4% | HCT-15 colon 39.8% | HT29 colon 85.7% | SNB-75 CNS 79.5% | SNB-19 CNS 65.2% | U251 CNS 54.8% | SK-MEL-5 melanoma 58.4% | UACC-62 melanoma 31.3% | LOX IMVI melanoma 59.3% | SK-MEL-28 melanoma 89.9%

Cn1cc(-c2ccc3c(Nc4cccc(NC(=O)Nc5cccc(F)c5)c4)ncnc3c2)cn1
active: K-562 leukemia 4.38% | RXF 393 renal -13.9% | SF-295 CNS -13.2%
inactive: DU-145 prostate 41.8% | MALME-3M melanoma 27.5% | MDA-MB-231 breast 41.8% | SF-268 CNS 46.7% | SF-539 CNS 20.4% | UACC-257 melanoma 63.9% | M14 melanoma 41.3% | HCT-15 colon 37.8% | HT29 colon 32.8% | SNB-75 CNS 43.8% | SNB-19 CNS 65% | U251 CNS 28.4% | SK-MEL-5 melanoma 41.4% | UACC-62 melanoma 32.4% | LOX IMVI melanoma 41.9% | SK-MEL-28 melanoma 49.6%

C#Cc1cccc(Nc2nc(Cl)nc3cc(NC(=O)CCl)ccc23)c1
active: DU-145 prostate -93.5% | K-562 leukemia -36.2% | MALME-3M melanoma -83.3% | MDA-MB-231 breast -73% | RXF 393 renal -94.2% | SF-268 CNS -52.2% | SF-295 CNS -86.9% | SF-539 CNS -96.5% | UACC-257 melanoma -53.9% | M14 melanoma -52.2% | HCT-15 colon -77.7% | HT29 colon -37.8% | SNB-75 CNS -97.5% | SNB-19 CNS -77.1% | U251 CNS -81.8% | SK-MEL-5 melanoma -90.9% | UACC-62 melanoma -80.5% | LOX IMVI melanoma -77.3% | SK-MEL-28 melanoma -94.4%
